The source of these data is article PMC7862700, “An all-to-all approach to the identification of sequence-specific readers for epigenetic DNA modifications on cytosine”.

Holding throughout (assay): DAPPL (digital affinity profiling via proximity ligation, sequencing); 10 mM Tris-HCl pH 7.5, 50 mM NaCl, 1 mM DTT, 4% glycerol, room temperature, 30 min; GST-TFs on glutathione beads, 16-mer random dsDNA library, 0.1% formaldehyde crosslink after washing; high values mean tight binding
What all share (conditions): protein: recombinant; tags: N-terminal GST; dsDNA, one strand shown

The target of one assay is ELF4 (Homo sapiens, UniProt Q99607 1-663). The method, boiled down: (§1)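 Each value of binding signal is a hexamer's read frequency for a factor divided by the same hexamer's frequency in the tag-only sample. Barcoded, bead-captured GST fusions of human transcription factors made in yeast were pooled with that sample and incubated with 200 nmole of a random double-stranded 16-mer DNA library in Tris/NaCl/DTT/glycerol buffer at room temperature for 30 min. Washing, 0.1% formaldehyde crosslinking, proximity ligation, PCR and Illumina NextSeq500 sequencing followed.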
Chain of ELF4 (Q99607 whole entry, the tested form may be a part): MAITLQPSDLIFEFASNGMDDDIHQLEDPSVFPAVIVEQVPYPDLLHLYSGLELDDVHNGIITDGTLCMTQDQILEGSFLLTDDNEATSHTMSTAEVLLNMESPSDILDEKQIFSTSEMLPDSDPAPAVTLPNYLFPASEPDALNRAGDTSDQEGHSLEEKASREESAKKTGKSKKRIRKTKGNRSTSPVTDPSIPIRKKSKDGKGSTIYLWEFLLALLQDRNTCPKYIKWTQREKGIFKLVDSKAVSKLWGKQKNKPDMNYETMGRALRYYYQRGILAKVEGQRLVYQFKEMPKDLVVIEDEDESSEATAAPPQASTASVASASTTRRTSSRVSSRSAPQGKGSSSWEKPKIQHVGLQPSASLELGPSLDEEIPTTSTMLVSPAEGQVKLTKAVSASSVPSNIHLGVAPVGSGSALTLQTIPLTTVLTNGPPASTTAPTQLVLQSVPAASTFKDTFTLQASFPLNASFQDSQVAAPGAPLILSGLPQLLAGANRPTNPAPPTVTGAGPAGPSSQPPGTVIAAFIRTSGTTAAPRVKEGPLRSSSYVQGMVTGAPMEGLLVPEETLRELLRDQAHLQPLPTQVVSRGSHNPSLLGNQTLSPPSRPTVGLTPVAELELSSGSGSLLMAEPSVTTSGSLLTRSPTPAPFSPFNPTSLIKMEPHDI

The target in a further assay is T1, ELK4 (Homo sapiens, UniProt P28324-2 1-405).
T1 sequence: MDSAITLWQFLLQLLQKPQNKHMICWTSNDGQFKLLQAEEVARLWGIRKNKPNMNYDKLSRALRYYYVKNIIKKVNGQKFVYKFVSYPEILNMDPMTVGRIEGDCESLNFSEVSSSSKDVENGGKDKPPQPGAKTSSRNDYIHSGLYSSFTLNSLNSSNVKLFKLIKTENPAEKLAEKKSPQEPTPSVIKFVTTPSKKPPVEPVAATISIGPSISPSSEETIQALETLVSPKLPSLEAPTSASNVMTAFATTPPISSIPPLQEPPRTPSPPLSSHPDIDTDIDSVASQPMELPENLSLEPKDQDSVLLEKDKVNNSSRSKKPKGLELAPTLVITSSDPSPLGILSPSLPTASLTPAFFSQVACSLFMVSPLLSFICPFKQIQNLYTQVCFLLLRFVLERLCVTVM
The method, boiled down: as §1

Another assay addresses T2, ETV2 (Homo sapiens, UniProt O00321 1-342).
T2 sequence: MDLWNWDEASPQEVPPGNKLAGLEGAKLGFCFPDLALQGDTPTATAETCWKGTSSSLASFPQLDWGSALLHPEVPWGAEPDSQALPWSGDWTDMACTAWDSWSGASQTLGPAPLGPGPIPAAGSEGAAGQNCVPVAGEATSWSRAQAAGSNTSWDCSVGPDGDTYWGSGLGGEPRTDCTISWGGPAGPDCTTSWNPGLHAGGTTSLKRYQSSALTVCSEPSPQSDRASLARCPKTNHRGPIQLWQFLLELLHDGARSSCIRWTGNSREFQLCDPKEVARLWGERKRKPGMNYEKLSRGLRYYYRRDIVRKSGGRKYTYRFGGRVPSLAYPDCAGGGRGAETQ
The gist of the method: as §1

Another assay has as its target T3, ELF3 (Homo sapiens, UniProt P78545 1-371).
T3 sequence: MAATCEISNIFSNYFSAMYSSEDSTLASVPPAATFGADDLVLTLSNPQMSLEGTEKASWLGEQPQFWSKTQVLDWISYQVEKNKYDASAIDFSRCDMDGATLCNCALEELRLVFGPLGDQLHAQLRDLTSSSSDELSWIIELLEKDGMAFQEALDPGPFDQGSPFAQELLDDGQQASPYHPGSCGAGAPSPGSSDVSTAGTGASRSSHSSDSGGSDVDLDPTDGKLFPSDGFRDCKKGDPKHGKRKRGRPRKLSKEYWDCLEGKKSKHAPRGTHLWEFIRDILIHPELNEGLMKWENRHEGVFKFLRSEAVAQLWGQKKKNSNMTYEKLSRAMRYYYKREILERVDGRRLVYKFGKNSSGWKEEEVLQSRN
The method, boiled down: as §1

The target of a further assay is T4, ERF (Homo sapiens, UniProt P50548 1-548).
T4 sequence: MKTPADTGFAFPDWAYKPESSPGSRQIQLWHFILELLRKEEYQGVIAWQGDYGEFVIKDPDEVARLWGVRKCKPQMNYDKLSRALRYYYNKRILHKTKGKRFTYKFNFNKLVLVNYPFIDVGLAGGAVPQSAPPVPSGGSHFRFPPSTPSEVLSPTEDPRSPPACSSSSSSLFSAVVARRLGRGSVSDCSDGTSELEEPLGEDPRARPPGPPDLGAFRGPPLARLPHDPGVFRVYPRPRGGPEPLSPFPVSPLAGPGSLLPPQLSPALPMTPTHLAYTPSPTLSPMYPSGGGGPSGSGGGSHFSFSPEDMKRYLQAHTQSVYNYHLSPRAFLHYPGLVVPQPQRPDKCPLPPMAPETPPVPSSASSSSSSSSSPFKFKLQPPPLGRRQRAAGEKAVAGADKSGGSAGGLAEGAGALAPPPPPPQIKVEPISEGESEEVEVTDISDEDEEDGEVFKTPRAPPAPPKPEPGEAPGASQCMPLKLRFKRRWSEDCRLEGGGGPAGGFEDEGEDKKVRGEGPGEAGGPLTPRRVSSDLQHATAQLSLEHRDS
The gist of the method: as §1

The next assay addresses T5, ETV3L (Homo sapiens, UniProt Q6ZN32 1-361).
T5 sequence: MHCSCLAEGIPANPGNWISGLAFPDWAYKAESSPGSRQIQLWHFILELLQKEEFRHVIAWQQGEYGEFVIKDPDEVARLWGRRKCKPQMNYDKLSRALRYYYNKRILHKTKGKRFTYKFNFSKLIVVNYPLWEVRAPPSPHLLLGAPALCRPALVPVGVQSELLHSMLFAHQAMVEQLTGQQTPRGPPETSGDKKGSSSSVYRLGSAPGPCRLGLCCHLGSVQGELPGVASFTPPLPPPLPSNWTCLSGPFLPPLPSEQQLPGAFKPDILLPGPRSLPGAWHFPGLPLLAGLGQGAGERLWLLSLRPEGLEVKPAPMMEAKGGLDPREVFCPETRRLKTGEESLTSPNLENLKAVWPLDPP
The gist of the method: as §1

The target in a further assay is T6, ETS2 (Homo sapiens, UniProt P15036 1-469).
T6 sequence: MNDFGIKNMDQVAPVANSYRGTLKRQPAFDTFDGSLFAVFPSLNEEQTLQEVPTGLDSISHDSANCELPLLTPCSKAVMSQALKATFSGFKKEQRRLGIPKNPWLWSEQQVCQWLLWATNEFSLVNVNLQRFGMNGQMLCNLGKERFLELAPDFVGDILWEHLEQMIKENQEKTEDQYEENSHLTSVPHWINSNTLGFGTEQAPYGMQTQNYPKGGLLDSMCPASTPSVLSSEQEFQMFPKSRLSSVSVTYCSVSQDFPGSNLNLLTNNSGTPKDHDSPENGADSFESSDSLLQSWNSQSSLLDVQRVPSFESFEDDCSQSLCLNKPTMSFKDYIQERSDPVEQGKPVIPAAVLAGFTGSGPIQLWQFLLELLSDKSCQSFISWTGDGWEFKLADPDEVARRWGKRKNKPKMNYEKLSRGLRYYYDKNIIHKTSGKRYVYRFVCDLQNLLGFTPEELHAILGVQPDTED
The method, boiled down: as §1

A further assay concerns the target T7, ETV7 (Homo sapiens, UniProt Q9Y603 1-341).
T7 sequence: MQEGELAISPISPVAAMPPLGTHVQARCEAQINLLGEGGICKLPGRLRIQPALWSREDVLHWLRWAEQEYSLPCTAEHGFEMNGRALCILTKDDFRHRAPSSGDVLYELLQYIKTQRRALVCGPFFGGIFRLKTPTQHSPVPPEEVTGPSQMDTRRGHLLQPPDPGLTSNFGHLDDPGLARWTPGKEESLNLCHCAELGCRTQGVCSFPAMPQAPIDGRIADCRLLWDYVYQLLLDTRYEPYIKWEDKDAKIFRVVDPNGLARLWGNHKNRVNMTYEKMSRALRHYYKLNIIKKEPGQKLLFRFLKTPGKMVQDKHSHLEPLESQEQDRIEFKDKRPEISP
The method, boiled down: as §1

For a further assay, the target named is T8, ETV3 (Homo sapiens, UniProt P41162-2 1-143).
T8 sequence: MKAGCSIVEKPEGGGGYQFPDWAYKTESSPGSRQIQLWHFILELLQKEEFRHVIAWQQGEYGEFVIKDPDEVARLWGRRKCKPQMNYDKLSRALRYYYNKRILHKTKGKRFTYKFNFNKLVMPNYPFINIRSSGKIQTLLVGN
The method, boiled down: as §1

The next assay deals with ETV6 (Homo sapiens, UniProt P41212 1-452). The gist of the method: as §1
Chain of ETV6 (P41212 whole entry): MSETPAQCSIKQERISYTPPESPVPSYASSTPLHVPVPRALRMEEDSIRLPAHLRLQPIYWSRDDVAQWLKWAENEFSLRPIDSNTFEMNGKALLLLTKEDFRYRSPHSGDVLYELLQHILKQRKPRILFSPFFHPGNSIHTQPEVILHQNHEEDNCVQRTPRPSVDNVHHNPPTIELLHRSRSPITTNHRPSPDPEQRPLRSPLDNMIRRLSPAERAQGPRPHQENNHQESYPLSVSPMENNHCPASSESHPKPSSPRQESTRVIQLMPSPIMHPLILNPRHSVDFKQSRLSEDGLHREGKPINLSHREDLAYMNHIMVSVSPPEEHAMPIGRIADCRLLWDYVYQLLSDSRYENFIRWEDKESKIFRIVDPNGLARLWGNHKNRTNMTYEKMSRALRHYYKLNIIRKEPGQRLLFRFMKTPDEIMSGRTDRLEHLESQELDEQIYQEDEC

As to TGGCCA, the binding signal was 1.13 fold enrichment (6-mer frequency, TF over GST control) with ELF4; 1.08 fold enrichment (6-mer frequency, TF over GST control) with ELK4; 1.02 fold enrichment (6-mer frequency, TF over GST control) with ETV2; 1.04 fold enrichment (6-mer frequency, TF over GST control) in the assay with ELF3; 1.06 fold enrichment (6-mer frequency, TF over GST control) with ERF; 1.04 fold enrichment (6-mer frequency, TF over GST control) with ETV3L. The binding signal was 1.07 fold enrichment (6-mer frequency, TF over GST control) with ETS2; 1.09 fold enrichment (6-mer frequency, TF over GST control) with ETV7; 1 fold enrichment (6-mer frequency, TF over GST control) with ETV3; 1.09 fold enrichment (6-mer frequency, TF over GST control) in the assay with ETV6.
